Laboratory results taken from PubChem BioAssay (NCATS).
A number with no mark means an inactive call. Records with an inconclusive call do not appear. Entries that show only a call come without a potency. The source made the active and inactive calls. Unless noted, calls come from the whole dose curve.

biological target: Lysosomal acid glucosylceramidase (Homo sapiens) (UniProt P04062); test: Glucocerebrosidase-p2 (AID 348; in the data active = potency below about 10 µM; note: potency is the fitted concentration of half-maximal effect); settings: purified GBA, blue fluorogenic substrate, 40 min
Sequence (P04062 whole entry, looked up): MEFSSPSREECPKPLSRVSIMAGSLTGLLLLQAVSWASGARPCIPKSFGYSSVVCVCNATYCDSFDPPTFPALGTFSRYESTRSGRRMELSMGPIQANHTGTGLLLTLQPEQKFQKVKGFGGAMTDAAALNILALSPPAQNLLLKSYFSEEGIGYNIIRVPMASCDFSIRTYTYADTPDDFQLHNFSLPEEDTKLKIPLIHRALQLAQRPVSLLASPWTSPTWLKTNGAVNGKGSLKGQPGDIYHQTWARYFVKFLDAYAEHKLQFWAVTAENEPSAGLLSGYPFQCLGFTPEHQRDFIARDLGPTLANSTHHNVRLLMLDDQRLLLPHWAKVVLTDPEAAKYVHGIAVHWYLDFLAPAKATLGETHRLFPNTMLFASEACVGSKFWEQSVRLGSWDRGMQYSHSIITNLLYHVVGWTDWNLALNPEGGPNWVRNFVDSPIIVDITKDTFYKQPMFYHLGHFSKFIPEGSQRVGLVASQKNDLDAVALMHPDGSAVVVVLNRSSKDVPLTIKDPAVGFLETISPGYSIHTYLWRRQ
Method in brief: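 Normal human glucocerebrosidase (0.2 nM) with blue fluorogenic substrate (80 uM final) in citrate/phosphate pH 5.9 with 10mM sodium taurocholate, 0.01% tween-20; 40 min RT, NaOH/glycine stop; fluorescence Ex 365/Em 440; AC50 from a titration from 0.6 nM upwards.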

| Structure (SMILES) | Potency |
| --- | --- |
| O=S1(=O)OC(c2ccc(O)cc2)(c2ccc(O)cc2)c2ccccc21 | > 11.4 µM |
| Cc1ncc(CO)c(CN)c1O | > 11.4 µM |
| NS(=O)(=O)c1ccc(C(=O)O)cc1 | > 11.4 µM |
| CC(C)=CCC/C(C)=C/CO | > 11.4 µM |

tested on: not listed separately; test: AP1 Signaling Pathway (AID 357; active = well fitted curve in either direction with a large enough effect, not every such curve was filed as active;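 note: ME-180 reporter cells stimulated with EGF at its EC50 level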); settings: ME-180 (cervical carcinoma) AP-1-bla reporter, EGF-induced, beta-lactamase ratio, 5 h; series mostly up to 17.2 µM
Method in brief: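 Read-out was the 460nm/530nm emission ratio (excitation 405nm) after CCF4 loading for 2.5 hours at room temperature. Cells carried an AP-1-driven beta-lactamase reporter, were stimulated with EC50 EGF plus compound for 5 hours, and AC50 values came from titrations.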

| Structure (SMILES) | outcome |
| --- | --- |
| CCCCC1(COC(=O)CCC(=O)O)C(=O)N(c2ccccc2)N(c2ccccc2)C1=O | inactive |
| CC(=O)SC[C@@H](Cc1ccccc1)C(=O)NCC(=O)OCc1ccccc1 | inactive |
| Cn1c(=O)c2c(ncn2CCO)n(C)c1=O | inactive |
| O=C(O)c1ccccc1C(=O)Nc1ccc(S(=O)(=O)Nc2nccs2)cc1 | inactive |

biological target: Cytochrome P450 1A2 (Homo sapiens) (UniProt P05177); test: p450-cyp1a2 (AID 410); settings: recombinant CYP1A2, luciferin-ME demethylation, luminescence; series mostly up to 25.6 µM; note: potency is the fitted concentration of half-maximal effect
Sequence (P05177 whole entry, looked up): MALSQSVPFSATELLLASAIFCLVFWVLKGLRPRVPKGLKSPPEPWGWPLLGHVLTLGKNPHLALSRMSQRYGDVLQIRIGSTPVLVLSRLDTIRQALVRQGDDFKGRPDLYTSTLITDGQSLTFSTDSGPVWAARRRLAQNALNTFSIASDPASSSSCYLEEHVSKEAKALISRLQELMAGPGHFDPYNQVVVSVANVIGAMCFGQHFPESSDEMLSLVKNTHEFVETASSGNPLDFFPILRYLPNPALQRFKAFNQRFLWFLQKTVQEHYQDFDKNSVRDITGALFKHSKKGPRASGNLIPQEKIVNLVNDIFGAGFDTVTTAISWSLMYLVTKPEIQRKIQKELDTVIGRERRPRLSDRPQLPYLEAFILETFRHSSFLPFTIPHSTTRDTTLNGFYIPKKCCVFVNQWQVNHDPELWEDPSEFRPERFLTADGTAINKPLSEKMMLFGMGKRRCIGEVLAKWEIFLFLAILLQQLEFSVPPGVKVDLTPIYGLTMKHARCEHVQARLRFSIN
Method in brief: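 Read-out is luminescence from luciferin produced by CYP1A2 demethylation of Luciferin-ME (100uM, at Km). Detection reagent stopped the 60 min NADPH-dependent reaction; signals were normalized to 57 uM furafylline.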

| Structure (SMILES) | Potency |
| --- | --- |
| COc1ccc2cc(CCC(C)=O)ccc2c1 | 0.398 µM (active) |
| NCc1ccc(S(N)(=O)=O)cc1 | inactive |
| CC[N+](CC)(CC(=O)Nc1c(C)cccc1C)Cc1ccccc1 | inactive |
| C[C@@H]1CCC[C@H](C)N1 | inactive |
| CC(=O)SC[C@@H](Cc1ccccc1)C(=O)NCC(=O)OCc1ccccc1 | 2.51 µM (active) |
| Cc1cc(NC(=O)C2=C(O)c3ccccc3S(=O)(=O)N2C)no1 | inactive |
| C[N+](C)(C)CC[N+]1(C)Cc2c(Cl)c(Cl)c(Cl)c(Cl)c2C1 | inactive |
| NC(N)=NS(=O)(=O)c1ccc(N)cc1 | inactive |
| Cn1c(=O)c2c(ncn2CCO)n(C)c1=O | inactive |
| Cc1cc(C)nc(NS(=O)(=O)c2ccc(N)cc2)n1 | inactive |
| O=C(O)c1ccccc1C(=O)Nc1ccc(S(=O)(=O)Nc2nccs2)cc1 | inactive |
| CC[N+](C)(CC)CCOC(=O)C1c2ccccc2Oc2ccccc21 | 10 µM (active) |
| CCN(CC)CCOC(=O)C(c1ccccc1)c1ccccc1 | 5.01 µM (active) |
| CCc1cccc(CC)c1NC(=O)CN(CC(=O)O)CC(=O)O | inactive |
| CN/C(=C\[N+](=O)[O-])NCCSCc1csc(CN(C)C)n1 | inactive |
| CCOC(=O)[C@H](CCc1ccccc1)N[C@@H](C)C(=O)N1CCC[C@H]1C(=O)O | inactive |
| Cc1cccc(Nc2ccccc2C(=O)O)c1C | 5.01 µM (active) |
| NS(=O)(=O)c1ccc(C(=O)O)cc1 | inactive |
| Cc1c(NC(C)C)c(=O)n(-c2ccccc2)n1C | 0.0398 µM (active) |
| O=C(Cn1ccnc1[N+](=O)[O-])NCCO | inactive |
| O=C(O)COC(=O)Cc1ccccc1Nc1c(Cl)cccc1Cl | inactive |
| O=C(O)c1ccccc1OP(=O)(O)O | inactive |
| CC(C)(C)C(=O)OCOC(=O)[C@@H]1N2C(=O)[C@@H](NC(=O)[C@H](N)c3ccccc3)[C@H]2SC1(C)C | inactive |
| CC(=O)NS(=O)(=O)c1ccc(N)cc1 | inactive |
| Cn1c([N+](=O)[O-])cnc1COC(N)=O | inactive |
| CCN(CC)CCc1nc(-c2ccccc2)no1 | 5.01 µM (active) |
| CN(C(=O)c1c(O)c2ccccc2n(C)c1=O)c1ccccc1 | inactive |
